# Calb FLC = C. albicans growth inhibition with fluconazole, primary screen, CaCi-2 strain, Alamar Blue fluorescence; actives 0.57% (n = 300,000); growth inhibition, % (test concentration not listed); C. albicans CaCi-2 (fluconazole-resistant clinical isolate) + fluconazole, 48 h;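 active = growth inhibition above about 58% in most replicates, limit read from the data, passing the limit was not always enough; inconclusive = exactly half the replicates above a set limit; inactive = most replicates below a set limit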;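 also: all wells also contain fluconazole at 8 µg/ml as a sub-toxic cotreatment; 0% = median of DMSO wells and 100% = median of geldanamycin control wells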
# SKKanGAS inh = S. pyogenes SKKanGAS growth inhibitors in kanamycin, primary screen, streptokinase expression inhibitor project, SKKanGAS strain, BacTiter-Glo luminescence; inhibition, % at 7.5 µM; 6 h; actives 1.3% (n = 300,000);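 active = mean replicate score, as percent of positive control median, at least 50; inconclusive = mean below 50 but one replicate at or above 50; inactive = mean and every replicate below 50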;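 also: strain carries kanamycin resistance gene driven by streptokinase promoter and grows in 40 µg/ml kanamycin; loss of luminescence reflects streptokinase promoter inhibition or plain growth inhibition; 0% = median of DMSO wells and 100% = positive control at its reference dose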
# CR mimetic SO = reduction of superoxide in aged yeast, primary screen, HTS | actives 0.18% (n = 330,000) | superoxide response (% of plate mean), % at 10 µM | S. cerevisiae aged cells, superoxide DHE fluorescence; stronger effect = lower value | AID 2690, 2010;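 active = superoxide response under a set limit, about three screen SD below normal, cut at about 65% in these data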;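 also: yeast aged for seven days with compound at 30 °C before DHE staining; 100% = average MFI of all compound-treated wells on the plate with controls excluded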
# PolyA inh = polyadenylation inhibitors in yeast reporter cells, primary screen, luminescence, S. cerevisiae. S. cerevisiae SKY197-pL101 polyadenylation reporter, beta-gal luminescence; efflux-impaired pdr1/pdr3 knockout yeast; score 100 = 6 SD above DMSO. activity score, % at 12 µM. actives 0.02% (n = 300,000). AID 1875, 2009;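 active = lowest replicate activity score at least 50, where 100 means six control SD above control mean; inconclusive = lowest score under 50 but half or more replicates reach 50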;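 also: yeast exposed to compound for 9 h at 30 °C; higher score means more reporter readthrough which indicates perturbed polyadenylation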
# Platelet DG rel = inhibitors of platelet dense granule secretion, primary screen, cell-based, MLPCN, human platelets; inhibition, %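 (compounds screened at 7.5 µM in platelet-rich plasma)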; actives 0.22% (n = 300,000); human platelet-rich plasma, SFLLRN dense granule ATP release, luminescence;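 active = mean replicate score, as percent of positive control, at or above 50; inconclusive = mean below 50 but at least one replicate at or above 50; inactive = mean and every replicate below 50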
# * marks the source's active call; other numbers are inactive results; ? = inconclusive; . = not tested or not shown; ! = not confirmed by another sample. Shown are actives, neighbours in structure and some others; about 2% of the full set was active somewhere.
SMILES,Calb FLC,SKKanGAS inh,CR mimetic SO,PolyA inh,Platelet DG rel
Cc1c(CCOC(=O)C2C3CC4CC(C3)CC2C4)sc[n+]1CC(=O)c1ccc(Br)cc1 (stereo unspecified),28.6,49.9*,105.3,3.5,-7.6
Cc1nc(NC(=O)c2c(-c3ccccc3)noc2C)sc1C(=O)N(C)C,120.4*,.,97.7,.,.
CCN(C(=O)COC(=O)c1ccc([N+](=O)[O-])o1)c1cccc2ccccc12,.,.,99.1,.,.
C=CCn1c(SCCCC)nc(O)cc1=O,-5.8,15.0,94.8,?,7.9
Cc1ccc(Cn2c(CCC(=O)O)nc3ncccc3c2=O)cc1,0.0,5.7,118.5,13.5,-0.8
Cn1c(=O)n(C)c2cc(NC(=O)CSc3nc4ccccc4c(=O)[nH]3)ccc21,-1.3,1.7,106.7,-7.2,-7.5
COc1ccc(CCNC(=S)c2ccccc2)cc1OC,-14.9,2.0,103.6,-12.3,-11.6
O=C(Oc1ccc2cc(Br)ccc2c1)N1CCCCCC1,-0.4,-2.0,57.7*,-22.9,1.2
CC(Sc1ccccc1)C(=O)N1CCN(S(=O)(=O)c2cccc(Br)c2)CC1 (stereo unspecified),9.7,-0.3,93.6,-1.6,2.4
Oc1ccccc1/C=N/NC(=S)NC1CC2C=CC1C2 (stereo unspecified),-0.8,91.5*,85.4,26.2,2.5
CC(Oc1ccccc1)C(=O)Nc1c2c(nn1-c1ccccc1)CS(=O)(=O)C2 (stereo unspecified),-2.2,-1.3,99.7,3.2,-7.4
O=C(Nc1nc(-c2ccccn2)cs1)C12CC3CC(CC(O)(C3)C1)C2,-25.6,?,116.1,18.4,-0.4
Cc1ccccc1OCc1n(CC(=O)OC2CC(C)CCC2C(C)C)c2ccccc2[n+]1C (stereo unspecified),98.7*!,19.9,92.2,2.5,9.3
CN1CCN(C(c2ccccc2)c2ccccc2)CC1,.,.,96.5,.,.
CCc1ccc2oc(-c3ccc(OC)cc3)cc(=Nc3c(C)n(C)n(-c4ccccc4)c3=O)c2c1,71.3*,7.6,112.4,-19.6,6.6
Cc1ccc(C(=O)NNC(=O)Cn2ccc(C(F)(F)F)n2)o1,15.6,2.9,88.2,-21.6,12.4
O=C(Nc1ccccc1C(=O)O)c1cccc(NC(=O)c2ccc(Br)o2)c1,23.2,83.2*,114.8,-4.3,-1.0
Cc1cc(C)c2nc(-c3ccccn3)cc(C(=O)Nc3ccc(S(=O)(=O)Nc4onc(C)c4C)cc3)c2c1,10.2,63.8*,95.7,13.2,0.8
COCC(C)NC(=O)CSc1ncnc2sc(-c3ccccc3)cc12 (stereo unspecified),-4.2,35.6,98.6,-1.0,1.9
CCNc1nc(NCC)nc(-n2nc(C)cc2C)n1,-25.5,87.2*,87.4,-5.9,3.2
Cc1ccsc1C(=O)Nc1ccc(OCc2ccccc2)cc1,5.5,24.7,98.9,15.7,78.9*
COc1ccc(CCN(C)C2CCCN(C(=O)c3sccc3C)C2)cc1OC (stereo unspecified),-4.2,-1.5,97.6,-3.4,10.8
NC(=S)N/N=C\c1c2ccccc2cc2ccccc12,.,.,122.9,.,.
CSCCC(NC(=O)c1cccc(C)c1)C(=O)OCC(=O)Nc1c(C)nn(-c2ccccc2)c1C (stereo unspecified),-2.9,-7.4,90.9,?,16.3
CCOc1cc(C2C3=C(CC(C)(C)CC3=O)OC3=C2C(=O)CC(C)(C)C3)cc([N+](=O)[O-])c1O,56.8,10.3,103.9,-25.0,10.0
SMILES,Calb FLC,SKKanGAS inh,CR mimetic SO,PolyA inh,Platelet DG rel
Cc1sc2nc(SCc3ccccc3)n(Cc3ccco3)c(=O)c2c1C,1.1,21.4,107.4,-14.9,8.2
O=C(NCCN1CCCCC1)Nc1cccc(F)c1,0.0,-0.5,97.1,-3.6,2.8
Cc1cc2c(cc1C)CSC(c1c(O)ccc3ccccc13)SC2,61.5,94.4*,108.8,-7.5,4.6
CCSc1nnc(-c2ccc(C)cc2)c2ccccc12,92.9*,-8.7,91.4,-29.4,2.1
Cc1ccc(C(=O)NNC(=S)NC(=O)c2ccc(Cl)cc2Cl)cc1,40.4,97.7*,173.2,-34.8,9.0
C=C(C)[C@@H]1CCC2(C(=O)O)CC[C@]3(C)[C@H](CC[C@@H]4[C@@]5(C)CCC(=O)C(C)(C)[C@@H]5CC[C@]43C)[C@@H]12 (stereo partly specified),2.9,104.4*,98.7,25.7,10.8
Nc1nc(CN2CCN(c3ccc(F)cc3)CC2)nc(N2CCCc3ccccc32)n1,6.7,84.4*,92.3,30.5,3.2
COc1ccc(C)cc1S(=O)(=O)NC(C)c1cnn(-c2ccccn2)c1C (stereo unspecified),57.3,-7.4,107.6,-4.3,-2.6
O=C(N/N=C/c1cc(Br)c(O)c(Br)c1O)c1ccc2c(c1)OCCO2,-23.7,17.5,124.9,1.2,5.4
Cc1ccc(S(=O)(=O)CCC(=O)OCC(=O)NC2CCS(=O)(=O)C2)cc1 (stereo unspecified),-2.9,-9.5,118.5,7.0,-2.0
Cc1ccc(CSc2nc3sc(C)c(C)c3c(=O)n2Cc2ccco2)cc1,-12.9,78.2*,86.6,6.6,5.4
COc1ccc([C@@H]2CC(=O)c3c(O)cc(O[C@@H]4OC(CO[C@@H]5OC(C)[C@H](O)[C@@H](O)[C@H]5O)[C@@H](O)[C@H](O)[C@H]4O)cc3O2)cc1O (stereo partly specified),.,.,70.1,.,.
CCOC(=O)COc1ccc(S(=O)(=O)NC2CC2)cc1,1.0,-2.4,58.4*,20.8,-4.7
CSC(=S)NCc1cccnc1,87.7*,-10.1,96.6,-9.9,-11.2
CC(Cc1ccco1)NC(=O)c1ccc(C(F)(F)F)cc1 (stereo unspecified),-9.3,-0.6,98.5,6.9,0.0
COC(=O)c1sc(NC(=O)c2ccoc2C)nc1C,-5.2,21.3,.,5.0,57.2*
O=S(=O)(NC1CC(NS(=O)(=O)OCC(Cl)(Cl)Cl)C2CCCCC12)OCC(Cl)(Cl)Cl (stereo unspecified),-11.0,90.8*,94.0,13.2,5.7
CCCc1cc(NC(=O)COC(=O)c2nccnc2N)n(-c2ccccc2)n1,.,.,122.0,.,.
CCCCn1c(SCC(N)=O)nc2ccc(N3CCOCC3)cc2c1=O,7.4,3.2,108.6,23.0,-10.6
C=CCSc1n[nH]c(-c2ccc(OCCC)cc2)n1,111.6*,-16.1,96.7,-20.9,-5.6
Cc1ccc(-n2nnnc2C(Cl)(Cl)c2nnnn2-c2ccc(C)cc2)cc1,103.2*,-19.0,94.0,-106.6,13.2
Cc1ccc(C(c2cc(Cl)c3cccnc3c2O)N2CCN(C)CC2)cc1 (stereo unspecified),87.8*,51.0*,155.1,-11.2,1.4
CCOC(=O)c1ccc(Oc2c(C)oc3cc(OS(C)(=O)=O)ccc3c2=O)cc1,-8.5,-0.3,93.3,2.8,1.5
COC(=O)c1cc(NC(=O)c2cc(-c3ccc(Cl)cc3)oc2C(F)(F)F)ccc1N1CCOCC1,1.9,59.1*,107.1,8.1,-6.6

# Assay outcomes (PubChem BioAssay)
